Reference: the supplement of paper PMC6555819

Assays:
Test in all cases: PBM binding z-score (relative to random genomic background probes); higher = stronger binding; sequences stand for … in GC…GCGATTGACAGCGTAGAATGAAGG
[1] = test system: RARb homodimer (NR concentration 270 nM)
In short: (§1)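 Custom Agilent 4×180K protein-binding microarrays carried double-stranded probes. Their 34-nt variable regions held direct-repeat seeds, single-nucleotide variants, half-site ablations and random human genomic background sequences. Arrays were incubated 1 h with ligand-free nuclear receptor dimers in PBS pH 7.4, 2% milk, 0.02% Triton X-100, 1 mM DTT, 0.2 mg/mL BSA and 0.4 mg/ml salmon testes DNA. Antibodies against each partner (one per run) detected binding, and scanned fluorescence was regression-normalized. Binding z-scores use random background probes as reference.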

[2] = test system: RARg:RXRa (NR concentration 270 nM, RXRa partner concentration 90 nM)
In short: as §1

[3] = test system: RARg homodimer (NR concentration 270 nM)
In short: as §1

[4] = test system: RXRa DBDmut IVT, anti-RXR (DBD mutation: RXRa K156A/R161A, NR concentration 90 nM)
In short: as §1

[5] = test system: RXRa homodimer (NR concentration 180 nM)
In short: as §1

[6] = test system: THRa:RXRa (NR concentration 90 nM, RXRa partner concentration 90 nM)
In short: as §1

[7] = test system: THRa homodimer (NR concentration 90 nM)
In short: as §1

[8] = test system: VDR homodimer (NR concentration 270 nM)
In short: as §1

Sequence	PBM binding z-score [1]	PBM binding z-score [2]	PBM binding z-score [3]	PBM binding z-score [4]	PBM binding z-score [5]	PBM binding z-score [6]	PBM binding z-score [7]	PBM binding z-score [8]
CGAACGAGAGCATGAGTTGATAGCAAATGCCGAT	-0.657	-0.0472	0.132	0.193	-0.065	-0.724	-1.07	0.244
TCTATTAGTTGATTAGGACAACCGAAACAGCGGA	0.549	0.758	0.926	1.39	0.79	1.84	1.63	1.03
CGTCCAAGGTCAGCAGGGCAGTGAAAGCGACGTG	4.12	5.28	5.9	2.63	3.74	3.61	1.9	1.02
GGGACGAGGGCATTCGAGTTGATAGCATGGCGAT	1.01	1.19	1.58	2.93	0.775	3.52	-0.0645	3.06
CGTTACGGGTCACGAGGTTATAGCACGACGAGCG	3.99	6.32	5.62	2.01	7.51	3.95	1.09	1.96
CCTTACGGATCACGAGGTTATAGCACGACGAGCG	1.15	0.741	0.714	0.575	1.62	1.52	1.08	1.06
AGTCTAAGTTCATCTAGGTAACGTAAGATATGCT	2.48	3.58	4.02	4.94	2.6	2.9	0.767	5.9
GCTGCTAGGTCAGGTTGGTCCGCTAACGGGTACG	2.4	2.29	3.46	0.513	0.839	2.36	0.57	-0.0405
CCTACTGGGCCAAAAAGGTCATCGATGCCGATAA	4.84	5.18	4.77	0.518	5.25	3.28	0.651	1.99
TCATATAGGTAAAGGTGACAGTCGAACGATATGA	1.42	1.61	1.5	0.827	2.06	1.38	-0.0654	-0.0372
ACAGACAGGTGATGAAGGTGACTCAGGCTATCAT	1.34	0.646	0.55	-0.283	0.581	1.01	-0.00476	-0.102
CGAACTAGGTCAAGGATAGTGAATCTCCGCACGC	3.08	3.74	4.44	1.47	2.58	2.67	1.35	0.279
CCTGCTAGCTCATGGTCAGCTAATCTACAGTATG	-0.424	-0.342	-0.0465	-0.0856	-0.437	-0.44	-0.771	-0.81
GCTGCTGGGTCAACTGATGGTCAGCTAAAGCTCG	3.36	5.04	4.22	1.22	3.13	2.41	0.228	-0.125
CCTCGGAGGACAACAGGAGGTCCGAGCTGCCAGA	0.279	0.372	0.854	-0.16	-0.455	0.4	-0.324	-0.197
CCTCGGAGGACAACAGGAGGTCAGAGCCGCCAGA	3.53	3.51	3.53	0.0894	1.71	2.8	0.858	0.836
ATATGTAGGTTACATCCGGGTCAGTCAGGCTATG	2.61	3.29	1.88	0.541	2.01	3.19	1.66	1.45
